Where “and” joins values, the source holds several entries; their conditions need not be identical. Equal values may be shown once. The whole screen tested about 390,000 compounds, of which about 4,000 (1%) were called active. Where a call stands in place of a potency, no number is given. About 7% were inconclusive and are not listed. Calls follow the shape of the dose curve; as a rule, active = well fitted inhibition curve with a large enough effect; inconclusive = small, poorly fitted or top-dose-only effect, or another doubt; inactive = no such curve, though single readings can be large or run the other way. Only a selection was taken, and actives are over-represented in it overall. Some structures have more than one record in an assay (separate samples or runs), and their calls can disagree.
target: DNA polymerase iota (Homo sapiens) (UniProt Q9UNA4); assay: qHTS for Inhibitors of Polymerase Iota; conditions: Pol iota fluorescent replication assay, 10 min; series mostly up to 115 µM
Procedure, shortened: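 Pol iota at 10 nM preincubated 15 min with compounds at room temperature; reaction started with fluorescent substrate, 50 nM final. Fluorescence read kinetically at 0 and 10 min; buffer-only wells as negative control.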
Potency is read from the fitted curve at half-maximal effect.

Chain of DNA polymerase iota (Homo sapiens) (Q9UNA4 whole entry, looked up): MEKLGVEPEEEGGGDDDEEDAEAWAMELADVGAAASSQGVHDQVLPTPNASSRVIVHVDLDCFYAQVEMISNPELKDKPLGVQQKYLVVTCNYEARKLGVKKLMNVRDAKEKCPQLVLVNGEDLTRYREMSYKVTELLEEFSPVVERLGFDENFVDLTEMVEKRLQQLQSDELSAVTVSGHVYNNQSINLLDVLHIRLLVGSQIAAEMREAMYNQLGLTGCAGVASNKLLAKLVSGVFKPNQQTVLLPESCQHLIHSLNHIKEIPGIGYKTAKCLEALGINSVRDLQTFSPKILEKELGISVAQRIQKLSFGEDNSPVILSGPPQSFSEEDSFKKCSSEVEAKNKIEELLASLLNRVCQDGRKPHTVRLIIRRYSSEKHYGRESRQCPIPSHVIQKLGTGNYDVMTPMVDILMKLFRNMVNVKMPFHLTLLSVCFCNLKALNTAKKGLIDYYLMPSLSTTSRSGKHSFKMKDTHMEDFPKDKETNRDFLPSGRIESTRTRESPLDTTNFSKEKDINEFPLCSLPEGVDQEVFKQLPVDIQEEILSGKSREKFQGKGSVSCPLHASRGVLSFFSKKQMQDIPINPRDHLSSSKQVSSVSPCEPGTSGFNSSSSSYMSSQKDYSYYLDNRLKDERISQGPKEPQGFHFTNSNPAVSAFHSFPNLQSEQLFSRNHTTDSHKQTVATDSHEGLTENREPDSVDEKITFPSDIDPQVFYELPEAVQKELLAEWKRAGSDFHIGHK

SMILES	Potency
COc1ccc(NC(=O)C2CCCN(S(=O)(=O)c3cccc4nonc34)C2)cc1Cl (stereo not given)	inactive
COc1cc(N/C=C2\CC(=O)NC(C)=C2C#N)cc(OC)c1OC	10 µM (active)
O=C1CCCC(O)=C1N=Nc1ccc(S(=O)(=O)N2CCOCC2)cc1	35.5 µM (active)
C=CCc1c(C)nc2cc(-c3ccccc3)[nH]n2c1=O	inactive
O=C(NCc1ccco1)c1nc2ncccn2n1	inactive
O=S(=O)(NCc1ccco1)c1cnc(Cl)c(Cl)c1	inactive
CC(Nc1ccc(-c2nc(-c3ccco3)no2)cc1[N+](=O)[O-])c1ccccc1 (stereo not given)	70.8 µM (active)
Nc1ncnc2nnsc12	inactive
COc1ccc(CNC(=O)c2ccc(NC(=O)N3CC4CCCN4c4ccccc43)cc2)cc1 (stereo not given)	inactive
CCOc1ccc(C(=O)COC(=O)c2ccc(-n3cnnn3)cc2)cc1	inactive
CC(C)(C)n1ncc2c(=O)n(Cc3ccc(C(=O)c4ccccc4)cc3)cnc21	inactive
CCN1CCN(CCCNC(=O)c2ccc3c(c2)sc2nc(-c4ccc(OC)cc4)cn23)CC1	inactive
Cc1ccc(N2NC(=O)/C(=C/C=C/c3ccco3)C2=O)cc1C	20 µM (active)
CC1=C(C)C(=O)OC(C(C)C2CCC3C4CC=C5CC(OC6OC(COC7OC(CO)C(O)C(O)C7O)C(O)C(O)C6O)CC(O)C5(C)C4CCC23C)C1 (stereo not given)	inactive
O=C(Cn1ncn2nc(-c3cccs3)cc2c1=O)NCc1cccc(Br)c1	inactive
CCOc1ccc(-n2nc3ccc(NC(=O)c4ccc(OC)c(Cl)c4)cc3n2)cc1	inactive
CN(C)NC(=O)C(NC(=O)c1ccc(N)cc1)C12CC3CC(CC(C3)C1)C2 (stereo not given)	35.5 µM (active)
COc1ccc(N2CCN(C(=O)CNC(=O)c3ccc(C(C)(C)C)cc3)CC2)cc1	inactive
O=C(Cc1ccccn1)c1ccc(O)cc1O	inactive
Cc1nn2c(=O)cc(COC(=O)CNC(=O)c3ccc(F)cc3)nc2s1	inactive
CCOc1ccc(NC(=O)C/C(C)=N/NC(=O)Cc2cccs2)cc1	inactive
CCOc1ccccc1NC(=O)Cn1nnc(C(=O)Nc2ccc(C)c(C)c2)c1N	inactive
CC(C)c1ccc2c(c1)c(SC(C)(C)C)c(CC(C)(C)C(=O)O)n2Cc1ccc(Cl)cc1	28.2 µM (active)
CC1(C)N=C(SCc2ccccc2Cl)c2ccccc2N1	inactive
CCN(CC)CCNC(=O)CN1N=C(c2ccc(OC)cc2)CCC1=O	inactive

SMILES	Potency
CCCCc1nn2c(=O)cc(COC(=O)c3cccc(NC(=O)COc4ccccc4)c3)nc2s1	inactive
CCCN1CCN(C(=O)Cn2ncc3ccccc32)CC1	39.8 µM (active)
O=C(NC1CC(=O)N(c2ccccc2)C1)c1ccco1 (stereo not given)	inactive
O=C(Nc1ccc(S(=O)(=O)Nc2nccs2)cc1)c1cc(-c2ccncc2)nc2ccccc12	11.2 µM (active)
CN(C)C(CNC(=O)c1cccc(C#N)c1)c1ccco1 (stereo not given)	inactive
CCc1ccc(S(=O)(=O)c2nnn3c2nc(NCc2ccccc2OC)c2cc(Cl)ccc23)cc1	inactive
COc1ccc(NS(=O)(=O)c2cc3c4c(c2)CC(=O)N4CCC3)cc1Cl	inactive
CCOc1ccc(OCC)c(NC(=O)CN(c2ccc(C)cc2)S(=O)(=O)c2c(C)n[nH]c2C)c1	inactive
O=C(NCc1ccccc1)c1cccc(NC(=O)N2CCSc3ncccc32)c1	inactive
CCC(=O)N1CCc2cc(Br)cc(S(=O)(=O)CCC(=O)NCc3ccccc3OC)c21	inactive
Cc1ccc(Cn2c(=O)n(Cc3nc(-c4ccccc4)no3)c(=O)c3cc4c(cc32)OCO4)cc1	inactive
Cc1cccc(NC(=O)CSc2nc(-c3ccco3)cc(C(F)(F)F)n2)c1C	inactive
CN(c1ccccc1)S(=O)(=O)c1ccc(Cl)c(C(=O)OCC(=O)NCc2ccco2)c1	44.7 µM (active)
COc1cc(OC)cc(C(=O)Nc2ccc3nc(Nc4cccc(C(F)(F)F)c4)cc(C)c3c2)c1	inactive
O=C(Cn1cc(SCc2ccccc2)c2ccccc21)N1CCCCC1	inactive
CCCc1cc(=O)oc2c(C)c(OCC(=O)NCc3ccccn3)ccc12	inactive
Cc1ccc(OCCSc2nc(C)c(Cc3ccccc3)c(=O)[nH]2)cc1	inactive
CCC(C)N(c1ccc(/C=C/c2ccnc3ccccc23)cc1)C(C)CC (stereo not given)	inactive
CC(C)(C)n1ncc2c(=O)n(Cc3ccc(Cl)cc3)cnc21	inactive and 10 µM (active)
Cc1cc2occ(CC(=O)NNC(=O)c3ccccc3F)c2cc1C	inactive
CC(C)(C)n1c(=O)[nH]c2c(c1=O)CCC2	inactive
CCC(=O)Nc1cccc(C(=O)OCc2cc(=O)n3nc(CC)sc3n2)c1	inactive
COc1ccc(CCNC(=O)c2c3c(nc4ccccc24)C(=O)N(C2CCCCC2)C3)cc1OC	inactive
COc1ccc(/C=C/c2ccnc3ccccc23)cc1OC	inactive
O=C(CCc1n[nH]c(=O)[nH]c1=O)N/N=C/c1ccc(Br)o1	inactive
